Screens (PubChem)
SMN2 splice up: qHTS Assay for Enhancers of SMN2 Splice Variant Expression. HEK293 SMN2-luciferase splicing reporter, luminescence, 30-36 h. Potency, µM (titrated, usually from 46.1 µM), for the others: top-dose activity change, positive = activation, usual class: activators. 2.8% of 210,000 active. AID 1458, 2008; note: % of control where 0% means no effect; nearly all actives have a fitted effect of over 55% in size
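qHTS luciferase splicing reporter: luminescence rises when SMN2 exon 7 is included in transfected HEK293 cells. Compound exposure lasted 30-36 h at 37C, with 4.5 mM final sodium butyrate as control, followed by a ONE-Glo read.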
Rab9 promoter act: qHTS Assay for Rab9 Promoter Activators; Huh7 Rab9 promoter-luciferase reporter, luminescence, 24 h; Potency, µM (top dose mostly 9.22 µM), for inactives: at the highest dose activation, negative = inhibition, most hits filed as activators; 2.8% of 320,000 active; AID 485297, 2010; note: % of control where 0% means no effect; nearly all actives have a fitted effect of over 60% in size
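Rab9 promoter-driven luciferase in stably transfected Huh7 cells; 1500 cells/well rested 2 h, exposed to compound in DMSO for 24 h at 37 °C, 5% CO2. Luminescence read 10 min after adding luciferase reagent at ambient temperature.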
NPC1 promoter act: qHTS Assay for NPC1 Promoter Activators; Huh7 NPC1 promoter luciferase reporter, 24 h; Potency, µM (series often up to 9.22 µM), for inactives: at the highest dose activation, usual class: activators; 2.4% of 320,000 active; AID 485313, 2010; note: % of control where 0% means no effect; nearly all actives have a fitted effect of over 60% in size
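Stably transfected Huh7 (NPC1 promoter→luciferase), 1500 cells/well in Opti-MEM + 10% FBS, 2 h settle, then compound 24 h at 37 °C. Luminescence after 10 min with Amplite reagent.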
FLuc counter: qHTS profiling assay for firefly luciferase inhibitor/activator using purifed enzyme and Km concentrations of substrates (counterscreen for miR-21 project). Luciferin 4-monooxygenase (Photinus pyralis), P08659. purified FLuc, Km substrates, luminescence inhibition. Potency, µM (top dose mostly 57.5 µM), without a hit: top-dose activity change, negative = inhibition, usual class: inhibitors. 6.9% of 360,000 active;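 note: plate controls were vehicle for no effect and reference inhibitor for full effect; nearly all actives have a fitted effect of over 55% in size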
Target sequence (P08659 whole entry, looked up): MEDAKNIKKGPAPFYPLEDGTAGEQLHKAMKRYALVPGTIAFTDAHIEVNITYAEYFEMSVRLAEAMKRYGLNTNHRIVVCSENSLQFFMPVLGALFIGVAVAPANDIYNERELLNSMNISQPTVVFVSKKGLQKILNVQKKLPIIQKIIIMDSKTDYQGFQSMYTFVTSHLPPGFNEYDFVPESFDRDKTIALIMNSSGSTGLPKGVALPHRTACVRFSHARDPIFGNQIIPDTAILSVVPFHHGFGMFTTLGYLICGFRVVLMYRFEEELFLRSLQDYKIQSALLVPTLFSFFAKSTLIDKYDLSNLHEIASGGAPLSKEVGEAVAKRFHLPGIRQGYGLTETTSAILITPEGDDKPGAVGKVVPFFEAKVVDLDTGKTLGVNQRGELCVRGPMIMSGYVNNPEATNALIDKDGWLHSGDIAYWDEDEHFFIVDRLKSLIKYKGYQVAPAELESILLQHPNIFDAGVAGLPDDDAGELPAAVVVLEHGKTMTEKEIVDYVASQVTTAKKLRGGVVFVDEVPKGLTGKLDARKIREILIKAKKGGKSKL
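Purified P. pyralis luciferase, 10 nM final, with Km-level 10 uM D-luciferin and 10 uM ATP in 50 mM Tris acetate pH 7.5, 10 mM Mg acetate, 0.01% Tween-20, 0.05% BSA; 6-point qHTS titration about 60 µM downward; luminescence read.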
ELG1 genotoxic: qHTS screen for small molecules that induce genotoxicity in human embryonic kidney (HEK293T) cells expressing luciferase-tagged ELG1 | HEK293T ELG1-luciferase reporter, luminescence, 16 h | Potency, µM (titrated, usually from 46 µM), without a hit: top-dose activity change, positive = activation, hits mostly activators | 1.3% of 330,000 active; note: % of control where 0% means no effect; nearly all actives have a fitted effect of over 60% in size
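16 hr compound incubation (37 °C, 5% CO2) of HEK293T cells carrying luciferase-tagged ELG1; luciferase then measured by ONE-Glo luminescence after 30 min at RT.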
KinaseGlo FLuc: Counterscreen for Luciferase (Kinase-Glo TM) Inhibition; Potency, µM (series often up to 38.3 µM), without a hit: at the top dose activity change, negative = inhibition, actives largely listed as inhibitors; 0.28% of 200,000 active; Luciferin 4-monooxygenase (Photuris pensylvanica), Q27757; Kinase-Glo luciferase, ATP luminescence, 8 min; AID 1379, 2008; note: % is set by controls: 0 for no effect and ±100 for the full control effect; nearly all actives have a fitted effect of over 60% in size
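Recombinant Kinase-Glo luciferase, 10 uM ATP (linear range), luciferin; imidazole pH 7.2 / KCl / MgCl2 / Tween / BSA buffer; 8 min RT; luminescence.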
An asterisk follows results filed as active; ? = inconclusive; nt = no result shown; [ ] = another dose, or the depositor's remark. Only some compounds are listed: those with a hit (about 7.4% of all), similar ones and a draw of the others. Calls come from the whole dose curve; as a rule, active = well fitted curve in the direction sought with a large enough effect; inconclusive = small, poorly fitted or top-dose-only effect, or another doubt; inactive = no such curve, though single readings can be large; an effect the other way counts as inactive or inconclusive. Potency is the fitted concentration of half-maximal effect.

SMILES	SMN2 splice up	Rab9 promoter act	NPC1 promoter act	FLuc counter	ELG1 genotoxic	KinaseGlo FLuc
Cc1ccc(Cl)cc1NC(=O)C(C)n1nnc2sc3c(c2c1=O)CCCC3 (stereo not given)	-2%	nt	nt	-1%	nt	nt
COc1ccc(CN(C(=O)Cc2coc3ccc(C)cc23)C2CCS(=O)(=O)C2)cc1 (stereo not given)	3%	nt	nt	-7%	nt	nt
CN1CCC(=NOc2ccc([N+](=O)[O-])cc2)CC1	nt	1.6µM*	1.8µM*	?	?	-3%
Cc1ccccc1NC(=O)c1cnc2sc(N3CCCC3)nn2c1=O	nt	nt	nt	0%	nt	nt
CCN(C(=O)c1ccccc1F)c1nc(-c2ccc(OC)cc2)cs1	nt	2µM*	3.2µM*	8.5µM*	?	nt
C=CCC(C)(O)C(=O)OCC (stereo not given)	-4%	nt	nt	nt	nt	1%
Cc1c(C(=O)NNC(=O)c2csc(N3CCOCC3)n2)oc2ccccc12	nt	1%	11%	27µM*	2%	nt
Cc1ccc(C)c(Cn2c3ccccc3c3cnn(CC(=O)NC4CCC(C)CC4)c(=O)c32)c1 (stereo not given)	-9%	nt	nt	-3%	nt	nt
CCOC(=O)CNc1c(-c2ccc(O)cc2)nc2ccc(Cl)cn12	38%	29%	20%	15µM*	?	-8%
Cc1c(C(=O)OC(C)C)sc(NC(=O)C2c3ccccc3Oc3ccccc32)c1C(=O)OC(C)C	-15%	nt	nt	-1%	nt	nt
Cc1ccc(-c2nc(C=Nc3ccccc3)c(O)o2)cc1	nt	?	18%	9.5µM*	?	8%
CCCCn1c(SCC(=O)Nc2cc(C)on2)nc2cc(S(N)(=O)=O)ccc21	nt	8%	4%[1.84 µM]	-2%	0%	nt
O=C(N/N=C/c1cccc(OCc2ccccc2)c1)c1cccs1	-11%	28%	23%	13µM*	5%	4%
CCN(Cc1ccccc1)S(=O)(=O)c1cc(C(=O)Nc2cc(Cl)cc(Cl)c2)ccc1F	nt	nt	nt	0%	nt	nt
CCOC(=O)c1c(NC(=O)CSc2cn(CCNC(=O)c3ccccc3OC)c3ccccc23)sc2c1CCC2	16%	nt	nt	-2%	nt	nt
O=C(Nc1ccc(N2CCOCC2)c(Cl)c1)C1CCCCC1	-12%	13%	18%	?	?	0%
CC(=O)c1cccc(NC(=O)N2CCc3ccccc3C2)c1	21%	?	4µM*	13µM*	?	-1%
Cc1nc(NC(=O)c2cnccn2)ccc1Br	nt	2µM*	2.8µM*	8.5µM*	?	nt
COC(=O)C1=C(CN2CCc3ccccc32)NC(=O)NC1c1cc(C)ccc1C (stereo not given)	4.5µM*	-9%	2%	0%	-3%	2%
O=C(CCCn1c(=O)c2sccc2n(Cc2ccc(F)cc2Cl)c1=O)NCc1ccc2c(c1)OCO2	-1%	nt	nt	-12%	nt	nt
CCc1ccc(OC(=O)/C=C/c2ccco2)cc1	nt	12%	16%	0.85µM*	4%	nt
O=C(Nc1cccc(NC(=O)c2ccc(Cl)cc2Cl)c1)c1cccnc1	nt	-5%	-5%	13µM*	-9%	nt
Cc1ccc(-c2cc(-c3ccccc3Cl)[nH]n2)c(O)c1	13µM*	?	?	-29%[2.3 µM]	?	7%
COCCCNC(=S)NNC(=O)c1cc(-c2ccncc2)nc2ccccc12	nt	0%	-1%	8.5µM*	8%	nt
CCCOc1ccc(C(=O)CCC(=O)OCC(=O)N2CC(=O)Nc3ccccc32)cc1	-2%	-7%	-2%	17µM*	-1%	0%
SMILES	SMN2 splice up	Rab9 promoter act	NPC1 promoter act	FLuc counter	ELG1 genotoxic	KinaseGlo FLuc
Cc1ccc(NC(=O)c2cnccn2)cc1C	nt	3.2µM*	3.2µM*	11µM*	?	nt
COc1ccc(C)cc1S(=O)(=O)N1CCN(c2ccccc2)CC1	nt	2%	-3%	-1%	-1%	nt
Cc1nn(CCOc2ccccc2)c(=O)n1-c1c(F)cccc1F	13µM*	4µM*	2.8µM*	24µM*	?	1%
CCCC#Cc1ccc2c(c1)COc1c3ccccc3nn1-2	nt	0.56µM*	0.89µM*	1.5µM*	?	nt
O=C(COc1ccccc1Cl)c1ccc[nH]1	?	?	19%	?	?	-5%
COc1cccc(Cn2c(CNC(=O)c3cc([N+](=O)[O-])ccc3Cl)nc3cccnc32)c1	nt	nt	nt	-4%	nt	nt
Cn1cccc1/C=C1\Cc2ccccc2C1=O	?	?	-26%	6.7µM*	?	11µM*
CS(=O)(=O)N(CC(=O)NCCSc1ccccc1)c1cc(C(F)(F)F)ccc1Cl	-3%	nt	nt	?	nt	nt
O=C(CCNS(=O)(=O)c1ccc(Br)s1)Nc1ccc(Br)cc1	7%	nt	nt	?	nt	nt
Cn1cccc1C(=O)N1CCC2(CCCN(c3ncccn3)C2)CC1	-18%	nt	nt	nt	nt	-2%
O=C(COc1ccccc1Cl)NC(=S)Nc1cccc(NC(=O)c2ccccc2Cl)c1	?	-1%	0%	?	0%	5%
O=C(c1cc(-c2ccc(Cl)cc2Cl)on1)N1CCCC1	nt	1µM*	0.89µM*	0.43µM*	2.9µM*	nt
COc1ccccc1C(=O)Nc1ccccn1	22µM*	?	2.5µM*	7.6µM*	13µM*	-10%
CC1CCN(c2oc(-c3cccc4ccccc34)nc2C#N)CC1	11µM*	?	?	?	?	0%
N#Cc1c(NC(=O)c2nc3ncccn3n2)sc2c1CCCCC2	7.9µM*	4.5µM*	1.8µM*	13µM*	2.3µM*	-7%
O=C1CCCN1CCCNCC(O)c1ccccc1 (stereo not given)	nt	-4%	0%	-2%	-5%	nt
CCOc1ccc(-c2csc(/C(C#N)=C\c3ccc(O)c([N+](=O)[O-])c3)n2)cc1	-93%	-2%	-5%	4.3µM*	-10%	-2%
CCN(CC)c1ccc(/C=N/NC(=O)C2CC2)cc1	nt	?	16%	15µM*	?	nt
Cc1cccc(OCCn2c(=O)sc3ccccc32)c1	13µM*	2.8µM*	?	11µM*	?	-1%
CN1C2CCC1/C(=C/c1cccn1C)C(=O)/C2=C\c1cccn1C	-50%	-1%	-2%	1%	-10%	-5%
CN(Cc1cc(Cl)cc(Cl)c1O)Cc1c(O)ccc2ccccc12	-3%[9.22 µM]	nt	nt	nt	nt	-2%[7.66 µM]
O=C(O/N=C/c1ccc2c(c1)OCO2)c1ccccc1Cl	3%	5%	5%	0.95µM*	2%	11µM*
